Potency data for 24 compounds are collected here from PubChem BioAssay (NCATS).

In test [1] the target is Retinaldehyde dehydrogenase 3 (Homo sapiens) (UniProt P47895). Kind of test: qHTS for Inhibitors of the Aldehyde Dehydrogenase Family (ALDH1A3) Confirmatory screens (AID 2061311). Note: nearly all actives have a fitted effect of over 60% in size. For orientation: In qHTS, concentration-response curves come from the screen itself.
Test [2] has as its target Retinal dehydrogenase 2 (Homo sapiens) (UniProt O94788). Kind of test: qHTS for Inhibitors of the Aldehyde Dehydrogenase Family (ALDH1A2) Confirmation screens (AID 2061314). Note: nearly all actives have a fitted effect of over 65% in size.
In test [3] the target is Retinaldehyde dehydrogenase 3 (Homo sapiens) (UniProt P47895). The test can be described thus: qHTS for Inhibitors of the Aldehyde Dehydrogenase Family (ALDH1A3) Primary screen (AID 2061315).
Test [4] addresses Aldehyde dehydrogenase 1A1 (Homo sapiens) (UniProt P00352). The test can be described thus: qHTS for Inhibitors of the Aldehyde Dehydrogenase Family (ALDH1A1) Confirmatory screens (AID 2061316). Note: nearly all actives have a fitted effect of over 65% in size.

The structures appear in SMILES notation. Inconclusive results are not listed. Activity calls are given as the source filed them. Calls come from the whole dose curve; as a rule, active = well fitted inhibition curve with a large enough effect; inconclusive = small, poorly fitted or top-dose-only effect; inactive = no such curve, though single readings can be large or run the other way.
Potency is the fitted concentration of half-maximal effect.

As for `O=C(Cc1ccccc1)Nc1sc2c(c1C(=O)Nc1ccc(Cl)cc1)CCCC2`, the Potency result in test [1] and in test [3] was “inactive” each time. Also, the Potency is 4 µM (active) in test [2] and 11.3 µM (active) in test [4].
Consider `CC(=O)Nc1sc2c(c1-c1nccs1)CCNC2`, for which the Potency entry in test [1], in test [2] and in test [3] was “inactive” in each case.
As for `Cc1ccn2c(Nc3ccc4c(c3)OCO4)c(-c3ccccn3)nc2c1`, in test [1], the Potency was 17.9 µM (active). Moreover, the Potency entry in test [3] is “inactive”.
For the compound `N#Cc1ccc(N2CCN(S(=O)(=O)c3ccc4c(c3)CC(=O)N4)CC2)cc1`, the Potency in test [1] is 15.8 µM (active). Also, the Potency entry in test [3] and in test [4] was “inactive” in each case.
Consider `Cc1cc(C)nc(NC(=S)N2CCN(c3cccc4cnccc34)CC2)c1`, for which the Potency in test [1] was 20.1 µM (active); in test [2] it was 8.96 µM (active); in test [4], 10.1 µM (active).
`CC(=O)Nc1ccc(OCc2cccc(-c3nc4ccccc4c(=O)n3Cc3ccco3)c2)cc1`: the values for the Potency in test [1], in test [2] and in test [4] were 15.8 µM (active), 7.98 µM (active) and 2.83 µM (active), respectively. Besides, the Potency entry in test [3] is “inactive”.
For `COc1ccc2ccccc2c1CN(C)CC(=O)Nc1ccc(N2CCOCC2)cc1`, the results for the Potency in test [1], in test [2] and in test [4] were 11.3 µM (active), 11.3 µM (active) and 7.98 µM (active), respectively.
Take `Nc1ccc(CNc2ccc([S+](=O)([O-])Nc3nccs3)cc2)c(O)c1`: the Potency is 5.04 µM (active) in test [1], 17.9 µM (active) in test [2] and 3.18 µM (active) in test [4].
Consider `Cc1sc(NC(=O)Cc2ccc3c(c2)OCO3)nc1-c1ccc2c(c1)CCN2C`, for which the results for the Potency in test [1], in test [2] and in test [4] were 11.3 µM (active), 12.7 µM (active) and 3.57 µM (active), respectively.
Consider `O=C(Nc1cccc(Cc2ccccc2)n1)c1ccc(-c2cccc([N+](=O)[O-])c2)o1`, for which the Potency was 6.34 µM (active) in test [1], 7.98 µM (active) in test [2] and 5.65 µM (active) in test [4]. For the same compound, in test [3], the Potency result is “inactive”.
With `Oc1ccc(Nc2ccccc2F)c2cccnc12`, the Potency in test [1] is 7.98 µM (active); in test [3], 1.26 µM (active). In addition, the Potency entry in test [4] was “inactive”.
In the same order, the values of `COC(=O)CCSC/C=C(\C)CCn1cc(CCc2ccc(-c3ccccc3)cc2)nn1` are 8.96 µM (active), “inactive” and 4.49 µM (active).
Consider `CN(Cc1ccco1)Cc1ccc(O)c2ncccc12`, for which the values for the Potency in test [1] and in test [2] were 11.3 µM (active) and 2.52 µM (active), respectively. Further, in test [3], the Potency result is “inactive”.
Regarding `N#Cc1cccc(OC2=NS(=O)(=O)c3ccccc32)c1`, the values for the Potency in test [1] and in test [4] were 12.7 µM (active) and 5.04 µM (active), respectively. In addition, the Potency entry in test [3] is “inactive”.
With `CC(=O)NC(C)c1cc(Cl)c2ccccc2c1O` (stereo not drawn), the figures for the Potency in test [1], in test [2] and in test [4] were 3.18 µM (active), 12.7 µM (active) and 4 µM (active), respectively.
In the same order, the values of `CC(=O)Nc1sc2c(c1-c1cccc3[nH]ncc13)CCNC2` are 12.7 µM (active), 10.1 µM (active) and 11.3 µM (active).
In the case of `O=C(Nc1sc2c(c1-c1nc3ccccc3s1)CCNC2)C(F)(F)F`, the Potency result in test [1] and in test [3] was “inactive” each time. Besides, in test [2], the Potency was 28.3 µM (active).
As to `NC(=O)C1CCN(c2nc(-c3ccc(-c4ccccc4)cc3)cs2)CC1`, the Potency in test [1] was 28.3 µM (active). Also, the Potency result in test [2], in test [3] and in test [4] was “inactive” throughout.
For the compound `Cc1ccc(S(=O)(=O)Nc2cc(S(=O)(=O)c3ccc(C)cc3)c(O)c3cccnc23)cc1`, the results for the Potency in test [1], in test [2] and in test [4] were 1.13 µM (active), 2.01 µM (active) and 1.42 µM (active), respectively.
`NC(=O)c1cccc(-c2cnc3c(O)ccc(C(=O)O)c3c2)c1`: the Potency was 11.3 µM (active) in test [1], 4.49 µM (active) in test [2] and 8.96 µM (active) in test [4]. Also, in test [3], the Potency entry was “inactive”.
In the case of `O=S1(=O)Nc2c(ccc3cccnc23)-c2ccccc21`, the values for the Potency in test [1] and in test [2] were 8.96 µM (active) and 12.7 µM (active), respectively. Moreover, the Potency entry in test [4] is “inactive”.
For the compound `Cc1c(C(=O)OCC2CCCC2)[nH]c2c1C(=O)CC(c1ccco1)C2` (stereo not drawn), the values for the Potency in test [1], in test [2] and in test [4] were 15.8 µM (active), 3.57 µM (active) and 1.13 µM (active), respectively. For the same compound, the Potency result in test [3] was “inactive”.
As for `COc1cc(/C=C(\C#N)C(=O)Nc2ccc(C(=O)O)cc2)ccc1OC(=O)c1cccc(F)c1`, in test [1], the Potency is 15.8 µM (active). The Potency result in test [2] and in test [4] was “inactive” in each case.
Take `Cc1c(C(=O)OC[C@H]2CCCO2)[nH]c2c1C(=O)CC(c1ccco1)C2` (stereo partly drawn): the Potency was 12.7 µM (active) in test [1], 4 µM (active) in test [2] and 1.42 µM (active) in test [4]. Further, the Potency entry in test [3] was “inactive”.
